Results from PubChem BioAssay.

What follows are molecules tested on Sam68 (KHDRBS1) (assay: Sam68 small-molecule binders, primary screen, biochemical, small-molecule microarray, 635 nm fluorescence (AID 1125;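 further: score merges 667 nm channel intensity with signal to noise over triplicate slides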)). Details: small-molecule microarray binding, higher = more signal.
In the case of COc1cc(CO)ccc1OC(C)=O, the composite z-score is reported as 0.482.
COc1ccc(C#Cc2ccc3c(c2)[C@]2(C(=O)N3)[C@H](c3ccc(O)cc3)N3[C@H](c4ccccc4)[C@H](c4ccccc4)OC(=O)[C@H]3[C@@H]2C(=O)N2CCCCCCC2)cc1 gave a composite z-score of 1.31.
CN1C=C(C(=O)OCCS(C)(=O)=O)C(C(=O)OCCS(C)(=O)=O)=CC(CCCO)=CC1C1CC1 (stereo not given) showed a composite z-score of -0.0704.
Molecule COCCOC(=O)N1C(=O)[C@@]2(c3cc(C#CCC(C(=O)OC)C(=O)OC)ccc31)[C@H](c1ccc(O)cc1)N1[C@H](c3ccccc3)[C@H](c3ccccc3)OC(=O)[C@H]1[C@@H]2C(N)=O has a composite z-score of 1.31.
With COc1ccc(NN2C(C(O)c3ccc(OC)c(OCc4ccccc4)c3)C=CC3C(=O)N(C4CCCCC4)C(=O)C32)cc1 (stereo not given) the composite z-score was 1.24.
Work on CC(C)N1CC=CC23O[C@@H]4C=CCOC(=O)[C@@H]4[C@H]2C(=O)N(CCO)[C@@H]3C1=O (stereo not given in full) yielded a composite z-score of 0.557.
O=C1c2ccccc2[C@@]2(Cc3ccccc3N(Cc3ccccc3)C2=O)[C@H](c2ccc(CO)cc2)N1C1CCCCC1 gave a composite z-score of 0.689.
Work on CO[C@H]1O[C@H](CO)[C@@H](OC(=O)Nc2ccc3c(c2)OCO3)[C@H](OC(=O)Nc2ccccc2)[C@H]1OC(=O)Nc1ccccc1 yielded a composite z-score of 1.19.
In the case of CC(C)C[C@@H]1NC(=O)[C@@H]2C[C@H](C(=O)NCCCCCC[N+](C)(C)C)[C@H](c3ccc(O)cc3)N2C1=O, the composite z-score is reported as 1.25.
N#Cc1ccc(NN2C(C(O)C3CCCCC3)C=CC3C(=O)N(c4ccccc4)C(=O)C32)cc1 (stereo not given) was tested, and the composite z-score was 1.29.
Molecule O=c1oc(-c2ccccc2)nc2cc(Br)ccc12 has a composite z-score of 0.0872.
COC(=O)[C@@]1(Cc2ccc(OC)cc2)[C@H]2c3cc(C(=O)N(C)C)n(Cc4c(OC)[nH]cc(C)c4=O)c3C[C@H]2CN1C(=O)c1ccccc1 showed a composite z-score of -0.0964.
CC(C)NC(=O)[C@@H]1c2ccccc2C(=O)N(Cc2ccccc2)[C@H]1c1ccc(CO)cc1 was tested, and the composite z-score was -0.598.
O=C1C=CC(=O)[C@@H]2CC(COc3ccccc3)=C3[C@@H](CCc4ccccc4)OB(O)C[C@@H]3[C@H]12 showed a composite z-score of 0.359.
C=CCC(OC(C)=O)[C@@H]1[C@@H](N(Cc2cccc3ccccc23)C(=O)c2cccc3ccccc23)c2cc(OCCCO)ccc2N1C(=O)c1ccc2ccccc2n1 (stereo not given in full) gave a composite z-score of -0.0153.
In the case of O=C1[C@]2(CO)C=C(Br)[C@@H](C[C@@H]2c2ccccc2)[C@@]12CO2, the composite z-score is reported as -0.566.
COCC1=C2[C@@H](CCc3ccccc3)OB(O)C[C@@H]2[C@@H]2C(=O)N(Cc3ccccc3)C(=O)[C@@H]2C1 was tested, and the composite z-score was -0.42.
With CCOC(=O)C1=CC[C@@H](c2ccccc2)N(S(=O)(=O)c2ccc(C)cc2)[C@H]1C(=O)OCC the composite z-score was 1.12.
Molecule Cc1ccccc1C(O)C1C=CC2C(=O)N(C)C(=O)C2N1Nc1ccccc1 (stereo not given) has a composite z-score of 1.23.
Molecule C=CCC(OC(C)=O)[C@@H]1[C@@H](N(Cc2ccc(-c3ccccc3)cc2)C(=O)Cc2ccc(OC)cc2)c2cc(OCCCO)ccc2N1C(=O)c1ccc2ccccc2n1 (stereo not given in full) has a composite z-score of -0.959.
Work on CCN(CC)c1ccc(N2CC=CC34O[C@@H]5C=CCCOC(=O)C5[C@H]3C(=O)N(CCCCCO)[C@@H]4C2=O)cc1 (stereo not given in full) yielded a composite z-score of 0.13.
Molecule C[C@]1(C(=O)NCc2ccccc2)c2ccccc2C(=O)N(Cc2ccc(OC(F)(F)F)cc2)[C@H]1c1ccc(CO)cc1 has a composite z-score of 0.426.
For CC(=O)Nc1cc(Br)ccc1C(=O)O, the composite z-score was 0.402.
COC(=O)C[C@H]1O[C@]2(C(=O)N(Cc3ccccc3)c3ccc(NC(C)=O)cc32)[C@@H](C)[C@@H]1[Si](C)(C)c1ccc(OC)cc1 gave a composite z-score of 1.31.
Molecule COCCOC(=O)N1C(=O)[C@@]2(c3cc(C#CCC(C(=O)OC)C(=O)OC)ccc31)[C@H](C(=O)N1CCN(c3ncccn3)CC1)[C@H]1C(=O)O[C@H](c3ccccc3)[C@H](c3ccccc3)N1[C@@H]2c1ccc(OCCO)cc1 has a composite z-score of 1.3.
Molecule O=c1cccc(C=Cc2ccccc2)o1 has a composite z-score of -0.0848.
In the case of CCCCC(CC)C(O)C1C=CC2C(=O)N(c3ccccc3)C(=O)C2N1Nc1ccccc1 (stereo not given), the composite z-score is reported as 0.883.
COc1ccc([Si](C)(C)[C@@H]2[C@@H](CC(=O)N(CCO)Cc3ccccc3)O[C@]3(C(=O)N(C)c4ccccc43)[C@H]2C)cc1 gave a composite z-score of 1.31.
For CC(C)C[C@@H]1NC(=O)[C@H]2C[C@@H](C(=O)NCCCCCNC(=O)CS)[C@@H](c3cccc(OCCO)c3)N2C1=O, the composite z-score was 1.3.
O=C(OCCF)C1=CCC(c2cccc(Cl)c2)O1 (stereo not given) showed a composite z-score of 0.748.
For O=C(O)[C@@]1(Cc2ccccc2)N=C(c2ccc(OCCCO)cc2)O[C@H]1c1ccccc1, the composite z-score was 0.499.
For CO[C@H]1O[C@H](CO)[C@@H](OC(=O)Nc2ccc(Oc3ccccc3)cc2)[C@H](OC(=O)Nc2ccccc2)[C@H]1OC(=O)Nc1ccccc1, the composite z-score was 1.3.
O=C(CS)NCCCCCCNC(=O)[C@H]1C[C@H]2C(=O)NCC(=O)N2[C@H]1c1ccc(O)cc1 gave a composite z-score of -0.272.
Work on COCCOC(=O)N1C(=O)[C@@]2(c3cc(C#CCCO)ccc31)[C@H](c1ccc(O)cc1)N1[C@H](c3ccccc3)[C@H](c3ccccc3)OC(=O)[C@H]1[C@@H]2C(N)=O yielded a composite z-score of 0.761.
Work on CC(C)(C)N1CC=CC23O[C@@H]4/C=C\CCCOC(=O)C4[C@H]2C(=O)N(CCO)[C@@H]3C1=O (stereo not given in full) yielded a composite z-score of -0.13.
